Reference: PubChem BioAssay (Tox21)
Where “and” joins values, the source holds several entries; their conditions need not be identical. Equal values may be shown once. A structure can be active in one record and inactive in another. Calls of active or inactive are those of the source. Unless noted, calls come from the whole dose curve; as a rule, active = well fitted curve in the direction sought with a large enough effect in the repeat runs; inconclusive = weak or mixed curves; inactive = no such curve, though single readings can be large; an effect the other way counts as inactive or inconclusive.

Columns and labels:
[1] = qHTS assay for small molecule agonists of the p53 signaling pathway (AID 651631; calls by dose curve; note: nearly all actives have a fitted effect of over 15% in size; note: potency is the fitted concentration of half-maximal effect)
In short: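 We treat p53RE-bla HCT-116 cells with compounds for 16 h at 37 °C, add LiveBLAzer B/G FRET substrate for 2 h at room temperature, and measure fluorescence intensity.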

[2] = qHTS assay for small molecules that induce genotoxicity in human embryonic kidney cells expressing luciferase-tagged ATAD5 (AID 651632); note: nearly all actives have a fitted effect of over 15% in size; note: potency is the fitted concentration of half-maximal effect
In short: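 Luminescence read-out: after 16 hr compound exposure at 37C, ATAD5-luciferase HEK293T cells received Amplite, 30 min RT, then CCD imaging. A rise in signal marks genotoxic stress.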

[3] = qHTS assay for small molecule agonists of the p53 signaling pathway - cell viability (AID 651633; calls by dose curve; note: nearly all actives have a fitted effect of over 30% in size; note: potency is the fitted concentration of half-maximal effect)
In short: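 p53RE-bla cells, seeded at 4,000 per well and rested 5 h at 37 C/5% CO2, received compounds in DMSO for 16 h at 37 C. CellTiter-Glo was then added, and luminescence was read after 30 min at room temperature to gauge cytotoxicity.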

[4] = qHTS assay for small molecules that induce genotoxicity in human embryonic kidney cells expressing luciferase-tagged ATAD5 - cell viability (AID 651634; calls by dose curve; note: nearly all actives have a fitted effect of over 25% in size; note: potency is the fitted concentration of half-maximal effect)
In short: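 HEK293T ATAD5-luc cells, 2,000/well; compound 15.5 hr, 37C/5% CO2; CellTiter-Fluor 30 min, 37C; fluorescence read.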

[5] = qHTS assay for small molecule disruptors of the mitochondrial membrane potential - cell viability (AID 720634; calls by dose curve; note: nearly all actives have a fitted effect of over 20% in size; note: potency is the fitted concentration of half-maximal effect)
In short: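 Luminescence from CellTiter-Glo (ATP content) gave viability in HepG2 cells, read in the same wells as the MMP dye assay after 1 hr compound exposure at 37 C.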

[6] = qHTS assay to test for compound auto fluorescence at 590 nm (red) in HepG2 cells (AID 720674)
In short: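 Compound auto-fluorescence is scored relative to Rose Bengal sodium, measured at 540/590 nm in live HepG2 cultures after 1 hr compound contact (37 C, 5% CO2).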

[7] = qHTS assay to test for compound auto fluorescence at 535 nm (green) in HepG2 cells (AID 720675)
[8] = qHTS assay to test for compound auto fluorescence at 460 nm (blue) in HEK293 cells (AID 720678)
In short: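 Triamterene serves as the blue fluorophore standard. Compound signal at 405/460 nm is read in HEK293 wells (2,000 cells, 10% dialyzed FBS) after overnight treatment at 37C.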

[9] = qHTS assay to test for compound auto fluorescence at 590 nm (red) in HEK293 cells (AID 720679)
In short: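 We plated HEK293 cells in 10% dialyzed FBS medium, let them adhere for 4-5 hr, then added 23 nL compound. Overnight at 37C and 5% CO2 preceded fluorescence measurement at 540/590nm.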

[10] = qHTS assay to test for compound auto fluorescence at 535 nm (green) in HEK293 cells (AID 720680)
[11] = qHTS assay to test for compound auto fluorescence at 460 nm (blue) in HEK293 cell free culture (AID 720681)
In short: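 Test compounds were pinned into cell-free culture medium (DMEM with 10% FBS) and fluorescence was read directly at Ex/Em 405/460 nm. Signals were expressed as fluorescence equivalents of triamterene, with DMSO vehicle as control.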

[12] = qHTS assay to test for compound auto fluorescence at 535 nm (green) in HEK293 cell free culture (AID 720682)
In short: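 Green-channel intensity (Ex/Em 485/535 nm) was recorded from compound-treated wells containing only DMEM with 10% FBS. Fluorescein provided the equivalency standard.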

[13] = qHTS assay to test for compound auto fluorescence at 590 nm (red) in HEK293 cell free culture (AID 720683)
In short: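 Tox21 10K library compounds were pinned into cell-free DMEM with 10% FBS and fluorescence was read at excitation 540 nm. Activity is expressed as Rose Bengal sodium equivalency.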

[14] = qHTS assay to test for compound auto fluorescence at 590 nm (red) in HepG2 cell free culture (AID 720684)
In short: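 Readout: intrinsic compound fluorescence at 590 nm emission after 540 nm excitation, scaled to Rose Bengal sodium. Matrix was cell-free MEM with 10% FBS; DMSO vehicle wells served as control.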

[15] = qHTS assay to test for compound auto fluorescence at 460 nm (blue) in HepG2 cell free culture (AID 720685)
In short: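 Cell-free plates of MEM plus 10% FBS received 23 nL compound or DMSO vehicle; blue-channel (405/460 nm) intensity scored against triamterene as reference fluorophore.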

[16] = qHTS assay to test for compound auto fluorescence at 535 nm (green) in HepG2 cell free culture (AID 720686)
[17] = qHTS assay to test for compound auto fluorescence at 460 nm (blue) in HepG2 cells (AID 720687)
In short: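 Cells (2,000/well in MEM with 10% FBS) attached overnight at 37 C, then were exposed to compound or DMSO for 1 hr at 37 C, 5% CO2. Fluorescence read at Ex/Em 405/460 nm, expressed as triamterene-equivalent signal.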

[18] = target: Glucocorticoid receptor (Homo sapiens) (UniProt P04150); experiment: qHTS assay to identify small molecule agonists of the glucocorticoid receptor (GR) signaling pathway (AID 720691; active = well fitted activation curve with a large enough effect in the signal ratio in the repeat runs, not every such curve was filed as active; inconclusive = weak or mixed curves, or effect the other way; inactive = no such curve, though single readings can be large or run the other way; the % refers to the signal ratio; note: potency is the fitted concentration of half-maximal effect); conditions: GR-bla HeLa, beta-lactamase reporter ratio, 18 h; activation: at 62.4 µM (top of the series)
Chain of Glucocorticoid receptor (Homo sapiens) (P04150 whole entry, looked up): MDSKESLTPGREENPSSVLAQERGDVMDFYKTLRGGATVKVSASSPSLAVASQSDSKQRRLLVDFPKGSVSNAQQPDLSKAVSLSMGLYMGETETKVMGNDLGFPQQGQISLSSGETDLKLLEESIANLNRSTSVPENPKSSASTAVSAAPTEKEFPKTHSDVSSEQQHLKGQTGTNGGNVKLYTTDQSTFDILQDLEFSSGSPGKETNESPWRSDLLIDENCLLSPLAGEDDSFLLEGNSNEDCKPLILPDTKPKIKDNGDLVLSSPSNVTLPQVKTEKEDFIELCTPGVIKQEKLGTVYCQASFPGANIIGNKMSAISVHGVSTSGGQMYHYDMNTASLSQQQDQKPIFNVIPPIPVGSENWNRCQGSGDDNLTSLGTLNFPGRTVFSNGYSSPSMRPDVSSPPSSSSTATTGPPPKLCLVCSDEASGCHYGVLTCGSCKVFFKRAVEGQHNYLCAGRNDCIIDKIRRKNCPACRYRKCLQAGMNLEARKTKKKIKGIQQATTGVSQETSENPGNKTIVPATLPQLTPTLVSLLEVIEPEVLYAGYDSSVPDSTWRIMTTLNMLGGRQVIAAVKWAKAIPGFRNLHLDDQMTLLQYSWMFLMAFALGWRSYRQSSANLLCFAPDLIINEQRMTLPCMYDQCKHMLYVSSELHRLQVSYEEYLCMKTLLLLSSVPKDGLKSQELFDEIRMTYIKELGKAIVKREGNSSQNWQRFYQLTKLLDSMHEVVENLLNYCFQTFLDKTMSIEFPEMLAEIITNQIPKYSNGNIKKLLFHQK
In short: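 HeLa GR-bla reporter line; cells pre-incubated 4 h, compound in DMSO 18 h at 37 C; LiveBLAzer B/G FRET substrate 2 h RT; fluorescence intensity read-out.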

[19] = qHTS assay for small molecule disruptors of the mitochondrial membrane potential (AID 720635); note: potency is the fitted concentration of half-maximal effect
In short: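 HepG2 cells (2,000/well) attached overnight at 37C, then took compound for 1 hr at 37C, 5% CO2. Mito-MPS dye was added for 30 min; fluorescence was read at 490/535 nm (monomers) and 540/590 nm (aggregates).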

[20] = target: Glucocorticoid receptor (Homo sapiens) (UniProt P04150); experiment: qHTS assay to identify small molecule antagonists of the glucocorticoid receptor (GR) signaling pathway (AID 720692; active = well fitted inhibition curve with a large enough effect in the signal ratio in the repeat runs, not every such curve was filed as active; inconclusive = weak or mixed curves, or effect the other way; inactive = no such curve, though single readings can be large or run the other way; the % refers to the signal ratio)
In short: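 Read-out: beta-lactamase FRET substrate fluorescence, 2 h at room temperature, in HeLa cells stably carrying a GRE-driven bla reporter. Compounds were co-incubated with 5 nM dexamethasone agonist (final) for 18 h at 37 C.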

Measured: Potency

Cc1cc(Br)ccc1NC(=O)CCl
active: [1] 8.63 µM | [3] 43.3 µM | [4] 54.5 µM
not listed: [19] | [20]
inactive: all other assays above

C=C(Nc1ccc(OCC)cc1)Nc1ccc(OCC)cc1
not listed: [18] | [19] | [20]
inactive: all other assays above

CC(=O)OCC(=O)[C@@]1(O)CC[C@H]2[C@@H]3C[C@H](C)C4=CC(=O)C=C[C@]4(C)[C@H]3[C@@H](O)C[C@@]21C
active: [18] 0.134 µM [inconclusive]
not listed: [9] | [12] | [20]
inactive: all other assays above

O=C(O)c1cc2cc(Cc3cccnc3)ccc2o1
not listed: [19]
inactive: all other assays above

CO/N=C(\C(=O)N[C@@H]1C(=O)N2C(C(=O)[O-])=C(C[n+]3cccc4c3CCC4)CS[C@H]12)c1csc(N)n1
not listed: [18] | [19] | [20]
inactive: all other assays above

O=C1CCC/C=C\CCCCCCCCCC1
not listed: [18] | [19] | [20]
inactive: all other assays above

CCCCCN=C(N)N/N=C/c1c[nH]c2ccc(OC)cc12
not listed: [9]
inactive: all other assays above

O=C(CCCN1CCN2CCCC2C1)c1ccc(F)cc1 (stereo not given)
not listed: [19]
inactive: all other assays above

NC[C@H]1O[C@H](O[C@H]2[C@H](O)[C@@H](O[C@H]3O[C@H](CO)[C@@H](O)[C@H](N)[C@H]3O)[C@H](N)C[C@@H]2N)[C@H](N)C[C@@H]1O
not listed: [18] | [19] | [20]
inactive: all other assays above

COc1cc2c(cc1O)CCN[C@]21CS[C@@H]2c3c(OC(C)=O)c(C)c4c(c3[C@H](COC1=O)N1[C@@H]2[C@H]2c3c(cc(C)c(OC)c3O)C[C@@H]([C@@H]1O)N2C)OCO4
inactive and 243 nM (active): [2]
active: [1] 8.4 nM and 12.2 nM | [4] 0.0422 µM
not listed: [11] | [18] | [19] | [20]
inactive: all other assays above

CC[C@@H](C(=O)[C@@H](C)[C@@H](O)[C@H](C)CCc1ccc(C)c(O)c1C(=O)O)[C@H]1O[C@](CC)([C@H]2CC[C@](O)(CC)[C@H](C)O2)C[C@@H]1C
active: [1] 23.7 µM | [3] 26.6 µM | [4] 23.7 µM | [5] 5.96 µM | [19] 1.06 µM | [18] 16.9 µM [inconclusive]
not listed: [9] | [12] | [20]
inactive: all other assays above

O=P(O)(O)OP(=O)(O)OP(=O)(O)O
not listed: [11] | [19]
inactive: all other assays above

CC(CNC(=O)c1cccnc1)NC(=O)c1cccnc1 (stereo not given)
not listed: [19] | [20]
inactive: all other assays above

NC(N)=NCC1COC2(CCCCC2)O1 (stereo not given)
not listed: [19]
inactive: all other assays above

CCCCCCCCCCCCCCCCCCOCC(COP(=O)([O-])OCC[N+](C)(C)C)OC (stereo not given)
not listed: [19] | [20]
inactive: all other assays above

O=C(O)CCCC/C=C(\c1ccccc1)c1cccnc1
not listed: [18] | [19] | [20]
inactive: all other assays above

CN=C(N)NCCC[C@H](N)C(=O)O
not listed: [12] | [18] | [19] | [20]
inactive: all other assays above

CC1(C)S[C@@H]2[C@H](NC(=O)[C@H](N)c3ccc(O)cc3)C(=O)N2[C@H]1C(=O)O
not listed: [8] | [11] | [12] | [15] | [18] | [20]
inactive: all other assays above

Cc1onc(-c2c(F)cccc2Cl)c1C(=O)N[C@@H]1C(=O)N2[C@@H]1SC(C)(C)[C@@H]2C(=O)O
not listed: [19]
inactive: all other assays above

CO[C@H](C(=O)[C@@H](O)[C@@H](C)O)C1Cc2cc3cc(O[C@H]4C[C@@H](O[C@H]5C[C@@H](O)[C@H](O)[C@@H](C)O5)[C@@H](O)[C@@H](C)O4)c(C)c(O)c3c(O)c2C(=O)[C@H]1O[C@H]1C[C@@H](O[C@H]2C[C@@H](O[C@H]3C[C@](C)(O)[C@H](O)[C@@H](C)O3)[C@H](O)[C@@H](C)O2)[C@H](O)[C@@H](C)O1 (stereo not given in full)
active: [1] 42.2 nM and 53.1 nM | [19] 27.8 µM
not listed: [9] | [11] | [18] | [20]
inactive: all other assays above

CC1(C)S[C@@H]2[C@H](N3C(=O)C(c4ccccc4)NC3(C)C)C(=O)N2[C@H]1C(=O)O (stereo not given in full)
not listed: [18] | [19] | [20]
inactive: all other assays above

COc1ccc(/C=C/C(=O)Nc2ccccc2C(=O)O)cc1OC
active: [2] 1.19 µM
not listed: [19] | [20]
inactive: all other assays above

CC(=O)O[C@H]1C[C@@H]2CC[C@@H]3[C@H](CC[C@@]4(C)[C@H]3C[C@H]([N+]3(C)CCCCC3)[C@@H]4OC(C)=O)[C@@]2(C)C[C@@H]1[N+]1(C)CCCCC1
not listed: [19]
inactive: all other assays above

CCC(=O)OC(OP(=O)(CCCCc1ccccc1)CC(=O)N1C[C@H](C2CCCCC2)C[C@H]1C(=O)O)C(C)C (stereo not given in full)
not listed: [19] | [20]
inactive: all other assays above
